TIM10 inh = TIM10 yeast growth inhibition; AID 463195; hit rate 1.4% among 330,000; S. cerevisiae TIM10 strain growth, BacTiter-Glo luminescence, 24 h; inhibition, % at 10 µM;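 active means inhibition of 40% or more at the single tested concentration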;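 further: wild-type TIM10 isogenic control strain grown at permissive 25 °C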
NALP1 yeast inh = blocks the NALP1 inflammasome reconstituted in yeast; S. cerevisiae NALP1/ASC/caspase-1 growth, X-gal OD620, 72 h; inhibition, % at 10 µM; AID 2071; hit rate 0.61% among 280,000; in the data active means inhibition mostly above about 24%, no sharp cut-off; inactive means mostly below about 32%
tim10-1 inh = inhibits growth of tim10-1 mutant yeast | S. cerevisiae tim10-1 ts strain growth, BacTiter-Glo, 24 h | inhibition, % at 20 µM | hit rate 2.2% among 330,000;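 active means inhibition of at least 40%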;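 further: mutant grown at 25 °C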
V-ATPase pH = alters yeast V-ATPase proton transport. hit rate 0.37% among 350,000. S. cerevisiae, pHLuorin cytosolic pH fluorescence. response, % at 10 µM; in the data active means response mostly above about 7.3%, no sharp cut-off; inactive means mostly below about 5.4%; further: actives read high
tim23-1 inh = growth inhibitors of tim23-1 mutant yeast; inhibition, % at 20 µM; AID 463212; S. cerevisiae tim23-1 growth, BacTiter-Glo luminescence, 24 h; hit rate 1.3% among 330,000;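 active means growth inhibition of the mutant yeast at or above 50%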;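 further: temperature-sensitive mutant grown at 25 °C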
NLRP3 yeast inh = inhibitors of NALP3 inflammasome in yeast; Yeast reconstituted NLRP3/ASC/caspase-1, beta-gal luminescence, 24 h; inhibition, % at 10 µM; hit rate 0.39% among 330,000; AID 2825;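 active means inhibition of 50% or more; inactive means inhibition below 50%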
tim10-1 conf = tim10-1 yeast growth inhibition, confirmed | shares compounds with tim10-1 inh | hit rate 56% among 7,400 | inhibition, % at 20 µM | S. cerevisiae tim10-1 ts strain growth, BacTiter-Glo, 24 h;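 active means inhibition of yeast growth at or above a set limit in either of two repeat tests at 20 µM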;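 further: tim10-1 mutant grown at permissive 25 °C to find synthetic lethal compounds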
A number is an active result; - = inactive; . = no result given. Rows were chosen to be rich in hits. Some 4.2% of all compounds tested hit in one or more screens of this group.

SMILES	TIM10 inh	NALP1 yeast inh	tim10-1 inh	V-ATPase pH	tim23-1 inh	NLRP3 yeast inh	tim10-1 conf
COc1cc(C)c(C)cc1S(=O)(=O)N1CCCCC1c1cccnc1 (stereo unspecified)	-	-	41	-	-	-	-
CN(C)S(=O)(=O)c1cccc(NC(=O)CCSc2ccc(Cl)cc2)c1	-	-	-	-	-	-	.
COc1ccc(OC)c(NC(=S)NCCSc2ccc(C)cc2)c1	-	-	44.2	-	-	-	-
Cc1ccc2cccc(NC(=S)NC(=O)c3ccnn3C)c2n1	-	-	43	-	-	-	-
COc1ccccc1CN1CC(C(=O)NCc2cc(F)ccc2C)CCC1=O (stereo unspecified)	-	-	-	-	-	-	.
CCCCn1c(N)c(N(CC)C(=O)c2ccc3c(c2)S(=O)(=O)c2ccccc2C3=O)c(=O)[nH]c1=O	-	-	-	-	-	-	.
O=C(Nc1cc(Cl)cc(Cl)c1)C(NCC1CCCO1)c1ccccc1 (stereo unspecified)	-	-	45	-	-	-	-
COc1ccc(/C(N)=N/OC(=O)CSc2ccccc2)cc1	-	-	-	-	-	-	.
CN(C)C(=C(C#N)C#N)N1CCN(c2ccc(Cl)c(Cl)c2)CC1	-	-	42	-	-	-	-
CCOC(=O)C1CCCN(C2CC(=O)N(c3ccccc3)C2=O)C1 (stereo unspecified)	-	-	-	-	-	-	.
CCCCC(C(=O)O)C(C)CC(=O)Nc1cccc(C(=O)O)c1 (stereo unspecified)	-	-	-	-	-	-	.
O=C(Nc1ccccc1)c1cccnc1NCCc1ccccc1	-	-	40.4	-	-	-	32.0
CC1(C)CC2(C)OCCN2C(=S)N1 (stereo unspecified)	-	-	-	-	-	-	.
O=C(CCN1CCCC1Cc1ccccc1)c1ccc2c(c1)OCCO2 (stereo unspecified)	-	-	-	-	-	-	.
COc1cc(/C=N/O)ccc1Oc1ccc([N+](=O)[O-])cc1[N+](=O)[O-]	-	-	44	-	-	-	38
COc1ccc(NC(C)(C)c2nnnn2-c2c(C)cccc2C)cc1	-	-	40.0	-	-	-	32.2
CCC(C)[C@H](NC(=O)NCCCN1CCOCC1)C(=O)OC (stereo partly specified)	-	-	-	-	-	-	.
Cc1ccc(S(=O)(=O)N(Cc2ccccc2)c2ccccc2C(=O)NCc2ccco2)cc1	-	-	40.7	-	-	-	-
C=CCOC1=CS(=O)(=O)N(Cc2ccc(Br)cc2)c2ccc(Br)cc21	-	.	-	-	-	.	.
O=C(Oc1ccc(Br)cc1C(=S)N1CCCCC1)c1cc([N+](=O)[O-])cc([N+](=O)[O-])c1	-	-	51	-	-	-	-
CCOC(=O)c1cnc2c(OC)cccc2c1N1CCN(c2ccccn2)CC1	-	-	48	-	-	-	-
CC(=O)OCCN(C)c1cc(SC(C)C)c2nonc2c1[N+](=O)[O-]	-	-	-	-	-	-	.
Cc1sc(NC(=O)c2ccco2)c(C(c2ccc(F)cc2)N2CCN(C)CC2)c1C (stereo unspecified)	-	-	56.3	-	-	-	-
CCSc1nnc(NC(=O)c2cccc(OCc3c(C)noc3C)c2)s1	-	-	-	-	-	-	-
Cc1ccc(NC(=S)Nc2ccc3cn[nH]c3c2)cc1C	-	-	-	-	-	-	.
SMILES	TIM10 inh	NALP1 yeast inh	tim10-1 inh	V-ATPase pH	tim23-1 inh	NLRP3 yeast inh	tim10-1 conf
O=C(c1cccc(S(=O)(=O)N2CCc3ccccc32)c1)N1CCOCC1	-	.	-	-	-	-	.
O=C(N/N=C\c1ccccn1)C1c2ccccc2Oc2ccccc21	-	-	43	-	-	-	-
Cc1nnc(N)s1	-	-	-	-	-	-	.
C/C(=N\NC(=O)COc1ccc(C(C)(C)C)cc1)c1ccc2c(c1)OCCO2	-	-	40.8	-	-	-	-
CCOC(=O)C1CCN(C(=O)CN2C(=O)COc3ccc(C(C)(C)C)cc32)CC1	-	-	43.7	-	-	-	-
C=C(C)CSc1nnc(-c2cc(OC)c(OC)c(OC)c2)n1N	-	-	-	-	-	-	.
COc1ccc(-c2cc(C3CCN(C(=O)OC(C)(C)C)CC3)[nH]n2)cc1	-	-	44	-	-	-	39
Cc1cc(C)c(S(=O)(=O)c2ccccc2)c(OC(=O)c2c(Cl)cc(Cl)cc2Cl)n1	-	-	41.5	-	-	-	35.5
O=[N+]([O-])/C(C(Cl)=C(Cl)Cl)=C(\Sc1ccccc1)N1CCCCC1	-	-	43.5	-	-	-	35.0
S=C(Nc1ccc(Nc2ccccc2)cc1)NC1CCCCCC1	-	-	43	-	-	-	38
COC(=O)c1ccc(NC(=O)CN2CCN(S(=O)(=O)c3ccc(Br)cc3)CC2)cc1	-	-	46.0	-	-	-	36.0
N#CCC(CNc1ncc(C(F)(F)F)cc1Cl)OC(=O)c1cccc(C(F)(F)F)c1 (stereo unspecified)	-	-	42	-	-	-	-
Cc1nn(Cc2ccccc2)c2c1C(c1cccc(Cl)c1)C(C#N)=C(N)O2 (stereo unspecified)	-	-	-	-	-	-	.
CC1(C)CC(NC(=O)C(=O)NCCc2ccc(Cl)cc2)CC(C)(C)N1	-	-	-	-	-	-	.
Cc1cc(S(=O)(=O)N2CCOCC2)ccc1OCC(=O)N1CCC(C)CC1	-	-	-	-	-	-	.
COc1ccc(/C=C/C(=O)NC(=S)NNC(=O)[C@H]2C[C@@H]2c2ccccc2)cc1OC	-	-	47.7	-	-	-	-
O=C(Nc1cc(F)ccc1F)N1CCN(c2ccnc3cc(Cl)ccc23)CC1	-	.	-	-	-	-	.
Cc1ccccc1NC1=CC(=O)CC(C)(C)C1	-	-	-	-	-	-	.
CO/N=C/c1ccc(Oc2ccc([N+](=O)[O-])cc2[N+](=O)[O-])c(OC)c1	-	-	44	-	-	-	34
Cc1cc(C)n(-c2cc(N3CCOCC3)nc(-c3ccccc3)n2)n1	-	-	52	-	-	-	-
CCOC(=O)C1CCCN(C2CC(=O)N(c3cccc(C(F)(F)F)c3)C2=O)C1 (stereo unspecified)	-	59.3	56.2	-	-	-	41.7
COc1ccc(N2CCN(c3oc(Cc4ccccc4)nc3C#N)CC2)cc1	-	-	40.3	-	-	-	-
O=C(c1cc2c(s1)CCCC2)N1CCN(S(=O)(=O)c2ccccc2C(F)(F)F)CC1	-	-	41	-	-	-	-
CCc1ccc(/C=C2\Oc3cc(OS(C)(=O)=O)ccc3C2=O)cc1	-	-	40.4	-	-	-	-
O=c1oc2c(CN3CCN(CCO)CC3)c(O)ccc2cc1-c1ccccn1	-	.	-	-	-	-	.
N/C(=N\OC(=O)c1ccc(=O)n(Cc2ccccc2)c1)c1ccccn1	-	-	-	-	-	-	.
